From patent US20060069055, “Delivery of polynucleotides” (published 2006) come the findings set out here.

Chain of NF-kB p50/p50 homodimer (P19838 1-433, one chain of several): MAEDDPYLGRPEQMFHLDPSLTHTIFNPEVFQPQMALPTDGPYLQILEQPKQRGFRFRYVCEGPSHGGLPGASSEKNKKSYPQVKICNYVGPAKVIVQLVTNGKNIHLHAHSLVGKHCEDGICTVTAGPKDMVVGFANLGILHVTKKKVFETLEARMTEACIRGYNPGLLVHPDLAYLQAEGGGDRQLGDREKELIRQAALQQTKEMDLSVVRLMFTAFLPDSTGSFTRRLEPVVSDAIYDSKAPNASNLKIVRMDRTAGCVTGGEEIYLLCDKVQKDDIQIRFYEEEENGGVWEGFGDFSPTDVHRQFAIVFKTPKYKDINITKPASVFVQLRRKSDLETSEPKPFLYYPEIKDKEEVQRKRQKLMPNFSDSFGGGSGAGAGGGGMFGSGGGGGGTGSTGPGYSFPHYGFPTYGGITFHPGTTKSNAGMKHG

The target in this test is NF-kB p50/p50 homodimer (Homo sapiens, UniProt P19838 P19838:1-433). The experiment in a line: EMSA. As to conditions: protein: extract; tags: nuclear extract of LPS-stimulated THP-1 cells; chain copies: 2 stated; dsDNA, one strand shown. From the text:
The EMSA assay was employed to characterize oligonucleotide decoys for the NF-κB transcription factor. […] Using the above modified oligonucleotides to compete for binding for the above-mentioned NF-κB family members, it was possible to compare the binding affinity of these oligonucleotides against the high affinity radiolabeled probe and each other. This assay has also enabled the design of a decoy which selectively binds particular members of the NF-κB family. By using increasing concentrations of various oligonucleotides, it was observed that, by deleting or changing targeted residues in the binding site, it was possible to specifically decrease the binding of the decoy molecule to p50/p50 homodimers, while retaining the affinity for p65/p50 and cRel/p50 heterodimers.
The NF-κB gel shift assays (EMSA) were performed as follows. A double-stranded oligonucleotide containing a consensus NF-κB binding site (5′ […].GGC 3′) (SEQ ID NO: 26) was end-labeled with γ³²P-ATP using T4 Polynucleotide Kinase (Promega). One microgram of a nuclear extract prepared from LPS stimulated THP-1 cells (human monocyte cell line) was incubated with 35 fmol of radiolabeled probe in the presence or absence of competing unlabeled NF-κB double-stranded oligonucleotides (dsODN) or scrambled dsODN. The incubations were carried out at room temperature for 30 minutes in a 20 μl reaction volume composed of 10 mM Tris-HCl pH 8, 100 mM KCL, 5mM MgC12, 2mM DTT, 10% Glycerol, 0.1% NP-40, 0.025% BSA and 1 μg Poly-dIdC. The reactions were loaded onto a 6% polyacrylamide gel, subjected to electrophoresis and dried. The dried gels were imaged and quantitated using a Typhoon 8600 Phosphorlmager (Amersham) and ImageQuant software. The identity of the NF-κB proteins contained in complexes bound to the radiolabeled oligonucleotide probe were identified by pre-incubating the reactions for 5 minutes with individual antibodies specific for each member of the NF-κB family prior to the addition of the radiolabeled probe.
For the sequence AGTTGAGGATTTCCAGGC, the IC50 was found to be 82 fold molar excess.
The result for AGTTGAGGGATTTCCAGGC reads 69 fold molar excess; that for TTGAGGACTTTCCAGGCTC, 85 fold molar excess; that for AGTTGAGGATTTCCCAGGC, 84 fold molar excess.
In turn, TCGGACTTTCCCTC gave an IC50 of 62.5 fold molar excess.
The result for TCGGACTTTCCTC reads 97 fold molar excess.
